JMJD2A Tudor inh: qHTS Assay for Inhibitors of JMJD2A-Tudor Domain; Lysine-specific demethylase 4A (Homo sapiens), O75164; AlphaScreen JMJD2A-Tudor / H3K4me3 peptide binding; Potency, µM (series often up to 114 µM), without a hit: top-dose activity change, negative = inhibition, usual class: inhibitors; actives 4.4% (n = 390,000); AID 504339, 2011; note: potency is the fitted concentration of half-maximal effect; % is set by controls: 0 for no effect and ±100 for the full control effect; nearly all actives have a fitted effect of over 50% in size
PI5P4K alpha inh: qHTS for Inhibitors of phosphatidylinositol 5-phosphate 4-kinase (PI5P4K); max response, %; PI5P4Kalpha enzyme, ADP-Glo luminescence, 60 min; active compounds read low; Phosphatidylinositol 5-phosphate 4-kinase type-2 alpha (Homo sapiens), P48426; actives 1.2% (n = 330,000); active = max response of -50% or lower; inconclusive = between -30% and -50%; inactive = -30% or higher; note: value at the top dose of about 77 µM; % is set by controls: 0 for no effect and ±100 for the full control effect
Target sequence (P48426 whole entry, looked up): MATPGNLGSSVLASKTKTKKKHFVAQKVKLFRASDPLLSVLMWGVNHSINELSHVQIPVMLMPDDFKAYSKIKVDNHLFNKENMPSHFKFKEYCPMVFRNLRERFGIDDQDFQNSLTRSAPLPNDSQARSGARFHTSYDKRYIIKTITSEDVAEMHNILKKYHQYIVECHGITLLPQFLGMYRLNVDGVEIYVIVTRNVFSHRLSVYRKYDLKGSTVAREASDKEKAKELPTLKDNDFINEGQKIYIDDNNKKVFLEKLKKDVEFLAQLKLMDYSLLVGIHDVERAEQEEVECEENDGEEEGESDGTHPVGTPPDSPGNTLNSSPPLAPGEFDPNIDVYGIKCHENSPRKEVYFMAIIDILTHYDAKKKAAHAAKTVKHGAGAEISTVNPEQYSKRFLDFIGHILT
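Controls without substrate or without enzyme flank wells where PI5P4Kalpha converts substrate using 5 microM ATP (final). Incubation lasts 60 minutes at room temperature; ADP formed is read by ADP-Glo luminescence.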
G9a inh: qHTS Assay for Inhibitors of Histone Lysine Methyltransferase G9a. Histone-lysine N-methyltransferase EHMT2 (Homo sapiens), Q96KQ7. G9a H3K9 monomethylation, AlphaScreen, 2 h. Potency, µM (highest dose often 102 µM), for inactives: at the top dose activity, negative = inhibition, most hits filed as inhibitors. actives 8.8% (n = 350,000); note: potency is the fitted concentration of half-maximal effect; % is set by controls: 0 for no effect and ±100 for the full control effect; nearly all actives have a fitted effect of over 75% in size
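AlphaScreen read-out: biotin-H3K9 peptide (500 nM) methylation by 20 nM enzyme with 20 uM SAM, 2 h at room temperature after 15 min compound preincubation; anti-monomethyl H3K9 antibody plus donor/acceptor beads, 10 min dark.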
HP1b chromo inh: HTS for Inhibitors of HP1-beta Chromodomain Interactions with Methylated Histone Tails. AlphaScreen HP1-beta / biotin-H3K9me3 peptide binding. Potency, µM (highest dose often 114 µM), for inactives: at the top dose activity change, negative = inhibition, hits mostly inhibitors. actives 0.56% (n = 390,000). AID 540317, 2011; note: potency is the fitted concentration of half-maximal effect; nearly all actives have a fitted effect of over 70% in size
Target sequence (P83916 whole entry, looked up): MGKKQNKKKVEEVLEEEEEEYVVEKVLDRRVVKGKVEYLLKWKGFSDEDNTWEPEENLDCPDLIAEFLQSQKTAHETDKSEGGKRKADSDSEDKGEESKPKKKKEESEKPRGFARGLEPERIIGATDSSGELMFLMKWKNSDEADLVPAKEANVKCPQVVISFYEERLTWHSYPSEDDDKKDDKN
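HP1-beta protein (50 nM final) preincubated 30 min at room temperature with biotinylated H3(1-18)K9me3 peptide (50 nM) in PBS pH 7.4, 0.01% Tween-20, then compound added for 30 min. AlphaScreen streptavidin donor/nickel chelate acceptor beads (10 ug/mL final), 30 min dark, luminescence read.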
PLK1 PBD inh: qHTS for Inhibitors of PLK1-PDB (polo-like kinase 1 - polo-box domain): Primary Screen. Serine/threonine-protein kinase PLK1 (Homo sapiens), P53350. Plk1 PBD binding of FITC phosphopeptide, fluorescence polarization. Potency, µM, for inactives: max response, negative = inhibition, most hits filed as inhibitors. actives 2.8% (n = 360,000). AID 720504, 2013; note: potency is the fitted concentration of half-maximal effect; series mostly up to about 57 µM; % is set by controls: 0 for no effect and ±100 for the full control effect; nearly all actives have a fitted effect of over 65% in size
BAZ2B inh: qHTS Assay for Inhibitors of BAZ2B | Bromodomain adjacent to zinc finger domain protein 2B (Homo sapiens), Q9UIF8 | AlphaScreen BAZ2B-H3K14Ac peptide displacement | Potency, µM (doses to about 114 µM), inactives show at the highest dose activity change, negative = inhibition, usual class: inhibitors | actives 4.4% (n = 360,000); note: potency is the fitted concentration of half-maximal effect; % is set by controls: 0 for no effect and ±100 for the full control effect; nearly all actives have a fitted effect of over 60% in size
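Protein-peptide AlphaScreen: BAZ2B 50 nM, b-H3K14Ac 50 nM, 1x PBS pH 7.4 + 0.01% Tween-20. Preincubation 30 min RT; cpd 30 min RT (top 110 uM); beads 20 min RT, light-protected.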
The depositor's hits bear a star; ? = inconclusive; · = no result shown; [ ] = another dose, or the depositor's remark. Shown are actives, neighbours in structure and some others; about 12% of the full set was active somewhere. Unless noted, calls come from the whole dose curve; as a rule, active = well fitted curve in the direction sought with a large enough effect; inconclusive = small, poorly fitted or top-dose-only effect, or another doubt; inactive = no such curve, though single readings can be large; an effect the other way counts as inactive or inconclusive.

SMILES	JMJD2A Tudor inh	PI5P4K alpha inh	G9a inh	HP1b chromo inh	PLK1 PBD inh	BAZ2B inh
CCOc1nc(OCC)nc(N2CCC(C)CC2)n1	-19.2%[11.4 µM]	13.2	22.2%[59 µM]	61.0%	-2.7%	25.6%
COc1ccc(NC(=O)C(C)n2nc(-c3cc(C)ccc3C)c3c(c2=O)CCCC3)cc1 (centres undefined)	-29.9%	·	-32.0%[59 µM]	10.6%	·	-30.0%
CCN1CCCC1CNC(=O)Cn1nc(C)n2nc(-c3ccccc3)cc2c1=O (centres undefined)	-8.8%	1.1	·	22.3%	-11.7%	-6.3%
Cc1ccc(NS(=O)(=O)c2ccccc2)c(C)c1	50.1µM*	·	·	12.0%	·	·
C=C(C)C1CC=C(CN2CCC(C(=O)OCC)CC2)CC1 (centres undefined)	2.51µM*	·	?	?	-6.2%	-24.8%
O=C(N[C@@H]1CC[C@@H](CCNS(=O)(=O)c2ccc(Cl)cc2)O[C@@H]1CO)c1cccnc1	·	0.4	·	·	-13.9%	·
COc1ccc(Cc2nn3c(-c4cc(OC)c(OC)c(OC)c4)nnc3s2)cc1	79.4µM*	-19.8	?	?	23.8µM*	-7.3%
CCN(C(=O)CSc1nncn1-c1ccccc1)c1c(N)n(Cc2ccccc2)c(=O)[nH]c1=O	-8.8%	1.7	?	13.0%	-6.9%	-1.7%
CC(=O)C1=C(O)C(=O)N(CCN2CCOCC2)C1c1ccc(N(C)C)cc1 (centres undefined)	?	1.2	·	16.1%	-9.7%	·
O=[N+]([O-])c1cc2ncccc2c2ncccc12	·	1.4	·	·	0.2%	·
Cc1cc(-c2ccc(C)c(S(=O)(=O)Nc3cc(C)on3)c2)on1	-3.9%	-1.1	12.9%	18.6%[57 µM]	-4.7%	-5.6%
CCOC(=O)c1[nH]c(C)c(CCC(=O)Nc2cc(Cl)ccc2C)c1C	-8.1%	·	6.5%[59 µM]	15.0%[57 µM]	·	9.3%
O=c1c2c3c(sc2n2c(=S)[nH]nc2n1-c1ccccc1)CCC3	3.16µM*	-18.9	·	3.7%	-26.0%	-1.7%
Cc1ccccc1NC(=O)Cc1nnc(SCC(=O)NC2CCCC2)n1C	-0.7%	0.3	14.3%	2.7%	-3.6%	-0.2%
CCN1CCN(c2ncc3c(n2)CCN(Cc2cc(Br)cs2)C3)CC1	79.4µM*	·	22.4µM*	3.9%	·	50.1µM*
CCN1CCN(C(=S)Nc2ccc3nc(N4CCN(CC)CC4)cc(C)c3c2)CC1	-24.8%	3.0	20µM*	13.1%	-19.8%	-3.9%
COc1cc(C=O)ccc1OC(=O)Nc1ccccc1	-5.5%	-9.0	·	19.7%	-0.3%	·
CN1CCN(/N=C/c2nc(-c3ccccc3)n3ccccc23)CC1	?	-4.6	14.1µM*	-5.4%	-9.1%	?
Cc1ncc(CSSCc2cnc(C)c(O)c2CO)c(CO)c1O	·	·	6.2%[59 µM]	·	·	·
O=C(c1nc(-c2ccccc2)n(-c2ccccc2)n1)N1CCN(S(=O)(=O)c2ccccc2)CC1	70.8µM*	0.4	?	-14.6%	?	?
COc1ccc(Cn2c(C(=O)O)c(CNCCc3cc(OC)ccc3OC)c3ccc(C)cc32)cc1	?	·	-35.5%[59 µM]	-1.7%	·	50.1µM*
CCOC(=O)N1CCC(N(CCN(C)C)C(=S)Nc2cc(Cl)cc(Cl)c2)CC1	-6.3%	-1.3	?	31.5%	-8.2%	79.4µM*
c1ccc(Cn2c(SCc3nc4ccccc4s3)nnc2-c2ccco2)cc1	31.6µM*	-73.5*	7.08µM*	?	21.2µM*	?
Cc1ccc(-c2cc(C(=O)N3CCN(c4ncccn4)CC3)c3ccccc3n2)cc1	-12.9%	-0.7	44.7µM*	25.9%	0.8%	-35.0%
COc1cc(OC)c2c(=O)cc(-c3ccccc3)oc2c1	-14.3%	-0.4	-36.9%[59 µM]	37.6%	1.1%	-16.5%
SMILES	JMJD2A Tudor inh	PI5P4K alpha inh	G9a inh	HP1b chromo inh	PLK1 PBD inh	BAZ2B inh
Cc1ccccc1Nc1c(-c2cccs2)nc2cccc(C)n12	?	·	-48.9%[59 µM]	-7.1%	·	?
CCOC(=O)c1cccc(N2CC3CNC(=O)C2(C(=O)OC)N3C)c1 (centres undefined)	-20.0%	0.4	·	21.5%	-11.0%	·
CN(C)CCCN(C(=O)c1ccc(S(=O)(=O)N(C)C2CCCCC2)cc1)c1nc2ccc(F)cc2s1	?	2.1	44.7µM*	-9.9%	-5.5%	?
CCOc1ccc2[nH]c(=O)c(CN(Cc3ccco3)Cc3nnnn3Cc3ccccc3)cc2c1	-19.6%	·	?	22.1%	-6.5%	-26.5%
Nc1c(-c2ccccc2)c(CN2CCOCC2)nn1-c1ccc(F)cc1	8.3%	3.2	20µM*	18.8%	-1.5%	-12.2%
COc1cccc(/C(C)=N/NC(=O)c2ccc(N(C)C)cc2)c1	-15.5%	-3.9	·	30.5%	-3.7%	-29.6%
CCn1c(CC(=O)Nc2ccc(OC)cc2)nnc1SCC(=O)N1CCOCC1	2.9%	-5.8	·	19.7%	0.3%	5.7%
Clc1cccc(-n2cc(-c3ccccc3)c3c(N4CCCCC4)ncnc32)c1	-18.7%	·	-9.3%[59 µM]	37.5%	·	-25.1%
O=C(CCN1C(=O)/C(=C\c2ccccc2)SC1=S)NNC(=O)c1ccccc1O	-9.8%	-5.3	7.6%	32.3%	-5.1%	-9.1%
Cc1ccc(C(=O)N2CCN(c3ccccn3)CC2)cc1Cl	-6.2%	1.2	·	23.8%	-2.0%	-6.1%
CCCNC(=O)CCn1c(=S)oc2ccccc21	-19.1%[11.4 µM]	?	24.4%	-7.3%	11.9µM*	0.7%
Cc1nn(S(=O)(=O)c2cccc([N+](=O)[O-])c2)c(C)c1S(=O)(=O)N1CCOCC1	79.4µM*	5.0	-4.3%[59 µM]	83.6%	-20.7%	-27.1%
Cc1cccc(-c2oc(C)c(C)[n+]2[O-])c1	44.7µM*	·	?	2.0%	-13.2%	-3.9%
CCOc1ncccc1C(=O)NNC(=O)c1ccc(NS(=O)(=O)c2cccs2)cc1	-4.8%	2.5	-24.6%	39.3%	-3.0%	1.7%
Cc1oc(-c2ccc(Cl)cc2)nc1CN1CCC(C(=O)NCCCN2CCOCC2)CC1	-9.0%	·	-13.0%[59 µM]	24.6%	-7.4%	4.4%
C[N+](C)(C)CC(=O)N/N=C/c1c2ccccc2cc2ccccc12	?	1.5	35.5µM*	42.1%	-18.5%	56.2µM*
Cc1ccc(C2=C(O)c3ccccc3C(=O)C2=O)cc1	-4.7%	-25.8	·	-4.6%	1.7%	?
